Assay results reported in PubChem BioAssay (EPA / NIEHS).
The source made the active and inactive calls. Rule for the calls: active = hit-call score of the fitted dose curve at least 0.9, where 1 is the maximum; inactive = score below 0.9.

Assays:
[1] = ATG_EGR_CIS: Attagene CIS-FACTORIAL HepG2 Assay for human Early Growth Response 1 (EGR1) (AID 2282938); details: HepG2 Attagene CIS-FACTORIAL EGR reporter mRNA; actives raise or lower the signal
Procedure, shortened: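 Multiplexed cis-reporter system in human hepatoma HepG2 cells, transiently transfected. Cells are dosed for 24 h; reporter transcripts are amplified, fluorescently tagged and sized by capillary electrophoresis, with DMSO as negative control.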

[2] = ATG_M_19_CIS: Attagene CIS-FACTORIAL HepG2 Assay for M19 Transcription Factor (Internal Marker) (AID 2282939); details: HepG2 Attagene CIS-FACTORIAL M19 internal marker reporter; actives raise or lower the signal
Procedure, shortened: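 HepG2 cells transiently transfected with cis-regulated multiple reporter transcription units were dosed for 24 h; reporter mRNA was quantified by RT-PCR, 6-FAM primer-extension labelling, HpaI digestion and capillary electrophoresis, with bidirectional fitting against DMSO baseline.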

[3] = ATG_Ets_CIS: Attagene CIS-FACTORIAL HepG2 Assay for human Erythroblast Transformation Specific (ETS) (AID 2282941); details: HepG2 ETS cis-reporter transcription, actives raise or lower the signal
Procedure, shortened: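 Cis-regulated reporter mRNA induction in HepG2 (transient transfection), 24 h exposure, RT-PCR plus capillary electrophoresis detection; DMSO serves as negative control and baseline.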

[4] = biological target: Hepatocyte nuclear factor 3-beta (Homo sapiens) (UniProt Q9Y261); test: ATG_FoxA2_CIS: Attagene CIS-FACTORIAL HepG2 Assay for human Forkhead box A2 (FOXA2) (AID 2282942); details: HepG2 cis-reporter transcription factor activity, 24 h; actives raise or lower the signal
Procedure, shortened: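 Multiplexed cis-element reporter assay in transiently transfected HepG2. Twenty-four hours post-dosing, RNA was reverse-transcribed, amplified, FAM-labelled, HpaI-digested and separated by CE. Activity gain or loss relative to DMSO.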

[5] = ATG_FoxO_CIS: Attagene CIS-FACTORIAL HepG2 Assay for human Forkhead box O (FoxO) (AID 2282943); details: HepG2 Attagene cis-reporter, FoxO element, mRNA; actives raise or lower the signal
Procedure, shortened: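 24 h chemical exposure, HepG2 with transient cis-MRTU transfection. RNA extraction, oligo(dT) RT, reporter-specific PCR, primer-extension labelling, HpaI digestion, CE fragment analysis; bidirectional fit, DMSO baseline.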

[6] = ATG_GATA_CIS: Attagene CIS-FACTORIAL HepG2 Assay for human GATA Binding Protein (AID 2282944); details: HepG2 GATA cis-element reporter, Attagene multiplex mRNA; actives raise or lower the signal
Procedure, shortened: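 HepG2 cells transiently transfected with multiplexed cis-element reporter units reflecting endogenous transcription factor activity; reporter mRNA measured after 24 h dosing by RT-PCR, 6-FAM labeling, HpaI digestion and capillary electrophoresis. Bidirectional fitting versus DMSO baseline.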

[7] = ATG_GLI_CIS: Attagene CIS-FACTORIAL HepG2 Assay for human Zinc Finger Protein GLI1 (AID 2282945); details: HepG2, Attagene cis-factorial reporter mRNA, GLI element; actives raise or lower the signal
Procedure, shortened: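 HepG2 cells transiently transfected with cis-promoter multiplexed reporter units report endogenous transcription factor activity. After 24 h chemical exposure, reporter mRNA was quantified by RT-PCR, 6-FAM labelling, HpaI digestion and capillary electrophoresis, with bidirectional fitting against DMSO.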

[8] = ATG_ERE_CIS: Attagene CIS-FACTORIAL HepG2 Assay for Estrogen Response Element (ERE) (AID 2282940); details: HepG2 ERE cis-reporter, Attagene RNA transcript; actives raise or lower the signal
Procedure, shortened: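 HepG2 cells transiently transfected with cis-promoter-driven multiplexed reporter transcription units report endogenous TF activity. After 24 h compound exposure, reporter mRNA is quantified by RT-PCR with capillary electrophoresis fluorescence; bidirectional fitting versus DMSO baseline.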

[9] = ATG_GRE_CIS: Attagene CIS-FACTORIAL HepG2 Assay for human Glucocorticoid Response Elements (GRE) (AID 2282947); details: HepG2 GRE cis-reporter, Attagene multiplex mRNA; actives raise or lower the signal
Procedure, shortened: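 Cells (HepG2) bearing transfected cis-promoter reporter transcription units were treated with chemical for 24 hours. Reporter mRNA was measured via RT-PCR with capillary electrophoresis, and activity was fitted in both directions relative to DMSO.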

[10] = biological target: Bile acid receptor (Homo sapiens) (UniProt Q96RI1); test: ATG_IR1_CIS: Attagene CIS-FACTORIAL HepG2 Assay for human Nuclear Receptor Subfamily 1 Group H Member 4 (NR1H4), IR1 submotif (AID 2282946); details: IR1 reporter transcription, actives raise or lower the signal
Procedure, shortened: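 Readout: reporter transcript levels by RT-PCR with fluorescent capillary electrophoresis, from HepG2 cells transiently transfected with multiplexed cis-regulated reporters and dosed 24 h. Gain- or loss-of-signal fitted versus DMSO negative control.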

Sequence of Bile acid receptor (Homo sapiens) (Q96RI1 whole entry, looked up): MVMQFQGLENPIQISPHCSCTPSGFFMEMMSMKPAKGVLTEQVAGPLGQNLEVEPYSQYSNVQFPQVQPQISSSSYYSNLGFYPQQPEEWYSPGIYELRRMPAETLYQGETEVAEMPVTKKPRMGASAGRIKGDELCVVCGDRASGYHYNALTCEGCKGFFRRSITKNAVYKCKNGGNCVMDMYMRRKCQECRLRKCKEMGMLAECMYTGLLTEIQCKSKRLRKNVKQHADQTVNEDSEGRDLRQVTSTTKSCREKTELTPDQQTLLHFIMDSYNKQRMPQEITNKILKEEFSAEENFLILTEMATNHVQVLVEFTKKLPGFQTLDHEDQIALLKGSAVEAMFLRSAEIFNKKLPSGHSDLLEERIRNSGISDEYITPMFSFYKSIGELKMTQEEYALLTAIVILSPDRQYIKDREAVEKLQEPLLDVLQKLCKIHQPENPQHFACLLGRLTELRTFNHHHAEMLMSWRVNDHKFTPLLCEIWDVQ
Sequence of Hepatocyte nuclear factor 3-beta (Homo sapiens) (Q9Y261 whole entry, looked up): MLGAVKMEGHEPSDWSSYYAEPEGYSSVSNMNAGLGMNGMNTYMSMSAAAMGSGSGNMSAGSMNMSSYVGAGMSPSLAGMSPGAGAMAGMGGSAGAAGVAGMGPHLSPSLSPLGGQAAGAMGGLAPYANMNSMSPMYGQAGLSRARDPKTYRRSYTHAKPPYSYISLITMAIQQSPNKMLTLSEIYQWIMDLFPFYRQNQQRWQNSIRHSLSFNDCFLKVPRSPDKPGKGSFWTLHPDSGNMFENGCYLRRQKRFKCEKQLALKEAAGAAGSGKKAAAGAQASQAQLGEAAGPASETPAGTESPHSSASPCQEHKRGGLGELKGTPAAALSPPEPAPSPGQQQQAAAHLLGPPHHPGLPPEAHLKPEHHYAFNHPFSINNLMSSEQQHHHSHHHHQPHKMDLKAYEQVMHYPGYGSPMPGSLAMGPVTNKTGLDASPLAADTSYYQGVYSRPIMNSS

SMILES | outcome [1] | outcome [2] | outcome [3] | outcome [4] | outcome [5] | outcome [6] | outcome [7] | outcome [8] | outcome [9] | outcome [10] | AC50 [1] | AC50 [8] | AC50 [7] | AC50 [3] | AC50 [5] | AC50 [9]
O=[N+]([O-])c1cccc2ccccc12 | inactive | inactive | inactive | inactive | inactive | inactive | inactive |  |  |  |  |  |  |  |  | 
C=C(C)C(=O)OCCCCOC(=O)C(=C)C | inactive | inactive | inactive | inactive | inactive |  | inactive | inactive | inactive |  |  |  |  |  |  | 
CC(=O)CN(CC(C)=O)N=O | inactive | inactive | inactive | inactive | inactive | inactive | inactive |  |  |  |  |  |  |  |  | 
Nc1ccc(Br)cc1 | inactive | inactive |  | inactive | inactive | inactive | inactive | inactive |  | inactive |  |  |  |  |  | 
Oc1c(Br)cc(Br)cc1Br |  | inactive | inactive | inactive | inactive | inactive | inactive |  |  |  | 31.9 µM (active) |  |  |  |  | 
CC(C)(C)c1ccc(CCOc2ncnc3ccccc23)cc1 | inactive | inactive |  | inactive | inactive | inactive | inactive | inactive |  | inactive |  |  |  |  |  | 
N#Cc1ccncc1 | inactive | inactive | inactive | inactive | inactive |  | inactive | inactive | inactive |  |  |  |  |  |  | 
Cc1ccc(OP(=O)(Oc2ccc(C)cc2C)Oc2ccc(C)cc2C)c(C)c1 | inactive | inactive |  | inactive | inactive | inactive |  |  | inactive | inactive |  | 5.48 µM (active) | 25.7 µM (active) |  |  | 
O=S1(=O)OC(c2cc(Br)c(O)c(Br)c2)(c2cc(Br)c(O)c(Br)c2)c2ccccc21 | inactive | inactive |  | inactive | inactive |  | inactive | inactive | inactive | inactive |  |  |  |  |  | 
O=c1[nH]c2ccccc2n1C1CCN(CCCC(c2ccc(F)cc2)c2ccc(F)cc2)CC1 | inactive | inactive |  | inactive | inactive | inactive | inactive |  | inactive | inactive |  | 4.17 µM (active) |  |  |  | 
OCCN(CCO)CCO | inactive | inactive | inactive | inactive | inactive | inactive | inactive |  |  |  |  |  |  |  |  | 
O=C1C[C@@H]2OCC=C3CN4CC[C@]56c7ccccc7N1[C@H]5[C@H]2[C@H]3C[C@H]46 | inactive | inactive | inactive | inactive | inactive | inactive | inactive |  |  |  |  |  |  |  |  | 
Cc1cc(C(C)(C)c2ccc(O)c(C)c2)ccc1O |  | inactive |  | inactive |  |  |  |  |  | inactive | 32.4 µM (active) | 0.265 µM (active) | 74.7 µM (active) | 20.2 µM (active) | 72.8 µM (active) | 79.5 µM (active)
CCOC(=O)Cc1ccccc1 | inactive | inactive | inactive | inactive | inactive | inactive | inactive |  |  | inactive |  |  |  |  |  | 
CN(CCCC(O)c1cccnc1)N=O (stereo not drawn) | inactive | inactive | inactive | inactive | inactive | inactive | inactive |  | inactive | inactive |  |  |  |  |  | 
C#CCOC(=O)/C=C(C)/C=C/CC(C)CCCC(C)C (stereo not drawn) | inactive | inactive | inactive | inactive | inactive | inactive | inactive |  | inactive | inactive |  |  |  |  |  | 
